Data published in the antibiotic and cytotoxicity screens of Wong et al. (2023).
The campaign covered roughly 39,000 compounds. About 3,300 (8.5%) were called active. The full list was thinned out, with actives kept by preference.

The compounds below were run on HepG2 (assay: cytotoxicity call (relative viability < 0.9)). Settings: 10 µM.
With C[C@H]1CN([C@@H](C)CO)C(=O)c2cc(-c3ccc(F)cc3)cnc2O[C@H]1CN(C)C(=O)Cc1ccccn1 the cytotoxicity call was “inactive”. C[C@H](CO)N1C[C@H](C)[C@@H](CN(C)Cc2ccc(Cl)c(Cl)c2)Oc2ccc(NC(=O)Nc3ccc(C(F)(F)F)cc3)cc2CC1=O was tested, and the cytotoxicity call was “active”. With CCOC(=O)CC1(C)NNC(=S)NN1 the cytotoxicity call was “inactive”. C[C@H](CO)N1C[C@H](C)[C@H](CN(C)S(=O)(=O)c2ccccc2)Oc2ncc(C#Cc3ccccc3)cc2C1=O was tested, and the cytotoxicity call was “inactive”. For COc1ccc(-c2cc(=O)c3c(OC)c(OC)c(OC)c(OC)c3o2)cc1, the cytotoxicity call was “inactive”. With C[C@H](CO)N1C[C@H](C)[C@@H](CN(C)C(=O)c2ccc3c(c2)OCO3)Oc2cc(C#Cc3ccccc3F)ccc2S1(=O)=O the cytotoxicity call was “inactive”. C[C@@H]1CN([C@H](C)CO)C(=O)c2cccc(NC(=O)c3ccncc3)c2O[C@@H]1CN(C)S(=O)(=O)c1ccccc1 was tested, and the cytotoxicity call was “inactive”. For CCCOc1cc(N)ccc1C(=O)OCCN(CC)CC.Cl, the cytotoxicity call was “inactive”. With COc1ccc(NC(=O)Nc2ccc3c(c2)CC(=O)N([C@@H](C)CO)C[C@@H](C)[C@H](CN(C)Cc2ccc(Cl)c(Cl)c2)O3)cc1 the cytotoxicity call was “inactive”. For COc1ccccc1S(=O)(=O)N[C@H]1C=C[C@H](CC(=O)N2CCOCC2)O[C@@H]1CO, the cytotoxicity call was “inactive”. In the case of CC(C)NC(=O)N(C)C[C@H]1Oc2c(NS(=O)(=O)c3ccccc3)cccc2C(=O)N([C@H](C)CO)C[C@H]1C, the cytotoxicity call is reported as “active”. With C[C@H](CO)N1C[C@H](C)[C@@H](CN(C)Cc2ccc(-c3ccccc3)cc2)Oc2c(NS(=O)(=O)c3cccs3)cccc2C1=O the cytotoxicity call was “inactive”. In the case of O=C(C[C@H]1C[C@@H]2c3cc(NC(=O)c4ccc5c(c4)OCO5)ccc3O[C@@H]2[C@@H](CO)O1)NCC(F)(F)F, the cytotoxicity call is reported as “inactive”. C[C@@H]1CN([C@H](C)CO)C(=O)Cc2cc(NC(=O)CCCCCC(=O)Nc3ccccc3N)ccc2O[C@@H]1CN(C)CC1CCCCC1 was tested, and the cytotoxicity call was “inactive”. CC1CC(OC(=O)C(O)c2ccccc2)CC(C)(C)C1 (stereo not drawn) was tested, and the cytotoxicity call was “inactive”. For Cc1noc(C)c1S(=O)(=O)N(C)C[C@@H]1Oc2ccc(NC(=O)Cc3ccccc3)cc2CC(=O)N([C@@H](C)CO)C[C@H]1C, the cytotoxicity call was “inactive”. For C[C@H](CO)N1C[C@H](C)[C@@H](CN(C)Cc2ccc(Oc3ccccc3)cc2)Oc2ccc(NC(=O)Nc3ccccc3)cc2C1=O, the cytotoxicity call was “active”. With Cc1cc(O)c(-c2ccc([C@@H](C)CN)cc2)c2c1[nH]c(=O)c1sccc12 the cytotoxicity call was “active”. For CN(C)Cc1nc2c([nH]1)c(=O)[nH]c(=O)n2C, the cytotoxicity call was “active”. In the case of C[C@@H]1CCCCO[C@@H](CN(C)Cc2ccc(C(F)(F)F)cc2)[C@H](C)CN([C@@H](C)CO)C(=O)c2cc(NC(=O)Cc3ccccc3)ccc2O1, the cytotoxicity call is reported as “inactive”. In the case of C[C@H]1CN([C@@H](C)CO)C(=O)c2cccc(NC(=O)Nc3ccc4c(c3)OCO4)c2O[C@H]1CN(C)Cc1ccc(Oc2ccccc2)cc1, the cytotoxicity call is reported as “active”. C[C@@H]1CN([C@H](C)CO)C(=O)c2cccc(NS(=O)(=O)c3ccc(F)cc3)c2O[C@@H]1CN(C)S(C)(=O)=O was tested, and the cytotoxicity call was “inactive”. With CC(C)NC(=O)N(C)C[C@H]1Oc2ccc(NC(=O)c3ccncc3)cc2CC(=O)N([C@H](C)CO)C[C@@H]1C the cytotoxicity call was “inactive”. CN(C)c1ccc2nc3ccc(N(C)C)cc3[s+]c2c1.O.[Cl-] was tested, and the cytotoxicity call was “active”. With C[C@@H]1CCCCO[C@H](CN(C)C(=O)Nc2ccc(C(F)(F)F)cc2)[C@H](C)CN([C@@H](C)CO)C(=O)c2cc(NC(=O)Nc3ccccc3)ccc2O1 the cytotoxicity call was “inactive”. With C[C@@H]1CN([C@@H](C)CO)C(=O)c2cc(NC(=O)c3ccncc3)ccc2O[C@@H](C)CCCCO[C@H]1CN(C)Cc1ccc(C(F)(F)F)cc1 the cytotoxicity call was “inactive”. For C[C@@H]1CN([C@@H](C)CO)C(=O)c2cccc(NS(=O)(=O)c3ccc(Cl)cc3)c2O[C@@H]1CN(C)Cc1ccc(Oc2ccccc2)cc1, the cytotoxicity call was “inactive”. With CC(C)NC(=O)[C@@]1(C)c2ccccc2C(=O)N(Cc2cc(C(F)(F)F)cc(C(F)(F)F)c2)[C@H]1c1ccc(CO)cc1 the cytotoxicity call was “inactive”. C[C@@H]1CN([C@H](C)CO)C(=O)Cc2cc(NC(=O)c3ccncc3)ccc2O[C@@H]1CN(C)C(=O)NC1CCCCC1 was tested, and the cytotoxicity call was “inactive”. In the case of O=C(OC1Cc2c(O)cc(O)cc2OC1c1cc(O)c(O)c(O)c1-c1c(C2Oc3cc(O)cc(O)c3CC2OC(=O)c2cc(O)c(O)c(O)c2)cc(O)c(O)c1O)c1cc(O)c(O)c(O)c1 (stereo not drawn), the cytotoxicity call is reported as “inactive”. N[C@H](CO)C(=O)O was tested, and the cytotoxicity call was “inactive”. C[C@H](CO)N1C[C@H](C)[C@H](CN(C)C(=O)Nc2ccc(C(F)(F)F)cc2)Oc2c(NC(=O)c3ccc(-c4nccs4)cc3)cccc2C1=O was tested, and the cytotoxicity call was “inactive”. O=C(C[C@H]1C[C@H]2c3cc(NS(=O)(=O)c4ccc(F)cc4)ccc3O[C@H]2[C@H](CO)O1)NCc1ccccc1 was tested, and the cytotoxicity call was “inactive”. Cc1noc(C)c1S(=O)(=O)N(C)C[C@@H]1Oc2c(NS(=O)(=O)c3ccccc3)cccc2C(=O)N([C@H](C)CO)C[C@@H]1C was tested, and the cytotoxicity call was “inactive”. With C[C@@H]1CN([C@@H](C)CO)C(=O)c2cc(C#Cc3ccccc3F)cnc2O[C@@H]1CN(C)S(=O)(=O)c1ccccc1 the cytotoxicity call was “inactive”. C[C@H]1CN([C@@H](C)CO)S(=O)(=O)c2ccc(C#Cc3ccc(F)cc3)cc2O[C@H]1CN(C)C(=O)CN(C)C was tested, and the cytotoxicity call was “inactive”. In the case of C[C@@H]1CN([C@H](C)CO)C(=O)c2cc(NS(=O)(=O)c3ccccc3)ccc2O[C@@H](C)CCCCO[C@@H]1CN(C)C(=O)C1CCCCC1, the cytotoxicity call is reported as “inactive”. With C[C@@H]1CN([C@@H](C)CO)C(=O)CCCn2cc(nn2)CO[C@H]1CN(C)S(=O)(=O)c1ccc2c(c1)OCCCO2 the cytotoxicity call was “inactive”. C[C@@H]1CN([C@H](C)CO)C(=O)c2cc(NC(=O)NC3CCCCC3)ccc2O[C@@H](C)CCCCO[C@@H]1CN(C)Cc1ccc(Cl)c(Cl)c1 was tested, and the cytotoxicity call was “inactive”. C[C@@H]1CCCCO[C@@H](CN(C)C(=O)Nc2ccc(F)cc2)[C@H](C)CN([C@H](C)CO)C(=O)c2cc(NC(=O)Nc3ccc(F)cc3)ccc2O1 was tested, and the cytotoxicity call was “inactive”. With COc1ccc(S(=O)(=O)Nc2ccc3c(c2)CC(=O)N([C@H](C)CO)C[C@@H](C)[C@H](CN(C)Cc2ccc(C(=O)O)cc2)O3)cc1 the cytotoxicity call was “inactive”. With O=C(N[C@@H](c1ccc(-c2ccccc2)cc1)c1cnccn1)C1CCN(CCCOc2ccccc2)CC1 the cytotoxicity call was “active”. In the case of C[C@@H]1CCCCO[C@H](CN(C)C(=O)Nc2ccccc2)[C@H](C)CN([C@H](C)CO)C(=O)c2cc(NC(=O)Nc3ccc(C(F)(F)F)cc3)ccc2O1, the cytotoxicity call is reported as “active”. COC(=O)C(Cc1ccccc1)NC(=O)C(N)CC(=O)O (stereo not drawn) was tested, and the cytotoxicity call was “inactive”.
